CR mimetic SO: lowers age-related superoxide in aged yeast cells | AID 2690 | 330,000 tested, 0.18% active | S. cerevisiae aged cells, superoxide DHE fluorescence; stronger effect = lower value | superoxide response (% of plate mean), % at 10 µM;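 active = superoxide response under a set limit, about three screen SD below normal, cut at about 65% in these data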;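 also: yeast aged for seven days with compound at 30 °C before DHE staining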
GRK2 inh: inhibitors of human GRK2 displacing RNA aptamer. P25098. bead flow cytometry, FAM-aptamer displacement from GRK2. inhibition of aptamer binding, % at 10 µM. 330,000 tested, 0.59% active. AID 488847;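 active = inhibition of aptamer binding above 40%, roughly 3 SD of noise, on plates passing a quality check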;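 also: median bead fluorescence of bound FAM aptamer so fluorescent compounds give negative values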
Target sequence (P25098 whole entry, looked up): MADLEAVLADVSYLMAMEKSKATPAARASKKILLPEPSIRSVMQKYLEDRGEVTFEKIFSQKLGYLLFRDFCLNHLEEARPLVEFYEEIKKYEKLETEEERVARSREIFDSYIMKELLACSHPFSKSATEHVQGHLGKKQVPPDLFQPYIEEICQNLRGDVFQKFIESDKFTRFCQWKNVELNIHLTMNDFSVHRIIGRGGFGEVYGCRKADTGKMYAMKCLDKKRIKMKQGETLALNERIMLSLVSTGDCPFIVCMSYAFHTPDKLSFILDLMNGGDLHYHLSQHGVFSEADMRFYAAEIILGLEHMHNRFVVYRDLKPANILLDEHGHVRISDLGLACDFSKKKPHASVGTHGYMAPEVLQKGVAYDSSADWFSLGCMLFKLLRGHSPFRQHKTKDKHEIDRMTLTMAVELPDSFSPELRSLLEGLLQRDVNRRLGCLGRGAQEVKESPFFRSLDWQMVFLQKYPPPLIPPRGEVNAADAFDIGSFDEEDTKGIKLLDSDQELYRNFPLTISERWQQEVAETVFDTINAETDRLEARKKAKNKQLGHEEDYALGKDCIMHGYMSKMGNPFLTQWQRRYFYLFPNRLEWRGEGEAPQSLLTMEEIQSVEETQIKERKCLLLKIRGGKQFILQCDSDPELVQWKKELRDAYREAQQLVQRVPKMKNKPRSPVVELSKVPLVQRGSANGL
Efflux pump inh: inhibitors of Candida antifungal efflux pumps expressed in yeast; 330,000 tested, 0.44% active; S. cerevisiae Candida pump triplex, Nile Red efflux; inhibition, % at 10 µM;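 active = plate passing quality check with inhibition over a set limit, or well fluorescence over plate mean plus 4 SD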;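 also: Nile Red retained in pooled yeast measured as flow cytometry median fluorescence; higher means more Nile Red kept so more efflux inhibition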
ATG4B inhibitor: ATG4B (human) cysteine protease inhibition; inhibition, % at 8.33 µM; ATG4B cleavage of LC3-PLA2, NBD-HPC fluorescence, 1 h; Q9Y4P1; AID 504462; 340,000 tested, 0.51% active; in the data active = inhibition above about 40%
CR mimetic CP: confirmation of caloric restriction mimetics inhibiting yeast age-related superoxide; shares compounds with CR mimetic SO; S. cerevisiae aging, superoxide DHE fluorescence; stronger effect = lower value; superoxide response (% of plate), % at 10 µM; 850 tested, 1% active; AID 434994;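 active = superoxide signal below 65% of the plate average of sample wells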;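 also: cells aged with compound for 7 days at 30 degrees C before staining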
DHE counter: compound alters DHE oxidation or fluorescence in yeast. shares compounds with CR mimetic SO. S. cerevisiae BY4741, flow cytometry; stronger effect = lower value. fluorescence response, % at 10 µM. 850 tested, under 10 active;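 active = fluorescence response below 15%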;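 also: lower means stronger quenching of DHE signal or ROS scavenging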
A number is an active result; . = inactive; / = no result shown. Sampled rows, rich in hits. Any-hit rate of the full collection: about 1.6%.

SMILES | CR mimetic SO | GRK2 inh | Efflux pump inh | ATG4B inhibitor | CR mimetic CP | DHE counter
COc1ccc(S(=O)(=O)N2CCCC2)cc1C(=O)O | . | . | . | . | . | .
CC1CC(C)CN(S(=O)(=O)c2ccc(C(=O)Nc3nnc(C4CC4)o3)cc2)C1 (configuration not stated) | . | . | . | . | . | .
CC(CCc1ccccc1)NC(=O)c1ccc2nc(N3CCOCC3)sc2c1 (configuration not stated) | . | . | . | . | / | /
COc1ccc(S(=O)(=O)N2CCCC2)cc1C(C)C | . | . | . | . | . | .
O=C(NC(=S)N(CCO)Cc1ccccc1)c1ccc(S(=O)(=O)N2CCCC2)cc1 | . | . | . | . | / | /
Cc1cccc([C@@H](NC(=O)OC(C)(C)C)C(=O)OC(C)(C)C)c1 | 62.1 | . | . | . | . | .
COc1ccc(C(=O)Nc2ccc(Nc3ccccc3)cc2)cc1[N+](=O)[O-] | . | . | . | . | / | /
COc1cc2c(cc1OC)CN(C(=O)/C=C/c1cc(OC)c(OC)c(OC)c1)CC2 | 63.4 | . | . | . | . | .
O=C(N/N=C/c1ccc(F)cc1)c1cc(-c2ccc3c(c2)OCO3)n[nH]1 | 64.0 | . | . | . | . | .
CCOC(=O)N1CCN(C(=O)CSc2ccc3nnc(-c4ccncc4)n3n2)CC1 | . | . | . | . | / | /
O=S(=O)(NC1=NCCCCC1)c1ccc2ccccc2c1 | . | . | . | . | / | /
CNC(=S)N1N=C(c2cccs2)CC1c1ccc(F)cc1 (configuration not stated) | 65.2 | . | . | . | . | .
CNC(=S)/N=C/NOCc1ccc(Cl)cc1Cl | . | . | . | . | / | /
COC(=O)c1ccc(NC(=O)CN2CCN(c3ccccn3)CC2)cc1 | . | . | . | . | . | .
CN(C)S(=O)(=O)c1ccc(Cl)c(NC(=O)CN2CCN(c3ccccn3)CC2)c1 | / | / | / | . | . | .
O=C(CN1CCN(c2ccccn2)CC1)Nc1ccc(F)cc1 | . | . | . | . | . | .
CCC(CO)Oc1cc(NCc2ccc(O)cc2)c2ncn(C(C)C)c2c1 (configuration not stated) | 64.9 | . | . | . | . | .
COc1cc(/C=C(\C(=O)O)c2ccc(S(=O)(=O)N3CCCC3)s2)cc(OC)c1 | / | / | / | . | / | /
O=C(Nc1ccc(Cl)cc1)[C@@H]1[C@@H]2C(=O)N(c3ccc(Cl)cc3)C(=O)[C@@H]2[C@H]2C=CC=NN21 | 64.0 | . | . | . | . | .
O=C(O)c1ccc(Cl)c(S(=O)(=O)NC(Cc2ccccc2)C(=O)O)c1 (configuration not stated) | . | . | . | . | / | /
O=C(CN1CCN(c2ccccn2)CC1)Nc1ccc(Oc2ccccc2)cc1 | . | . | . | . | / | /
S=C(NCCc1cccc(Cl)c1)NCc1ccccc1 | . | . | . | / | / | /
O=C(CN1CCN(c2ccccn2)CC1)Nc1ccccc1 | . | . | . | . | . | .
CC(C)C(NC(=O)c1ccccc1F)C(=O)NCc1ccc(F)cc1 (configuration not stated) | . | . | . | . | / | /
O=C(COC(=O)C1CCN(c2ccc(C(F)(F)F)cn2)CC1)Nc1ncc(Cl)cc1Cl | . | . | . | . | / | /
SMILES | CR mimetic SO | GRK2 inh | Efflux pump inh | ATG4B inhibitor | CR mimetic CP | DHE counter
O=c1cc(O)c2c(=O)n(C3CCCCC3)c3ccccc3c2o1 | . | . | . | . | . | .
Cc1noc(C)c1C(=O)N(CC(C)C)c1nc2ccccc2s1 | 60.8 | . | . | . | . | .
CCCCn1c(=O)c2c(O)cc(=O)oc2c2ccccc21 | 43.3 | . | . | . | . | .
Cc1oc(-c2ccc3ccccc3c2)nc1CN(C)C(C)c1ccncn1 (configuration not stated) | . | . | . | . | / | /
CCCn1c(N2CCN(C(=O)Nc3ccc(Cl)cc3)CC2)nc2ccccc21 | . | . | . | . | / | /
CC(=O)Nc1ccc(S(=O)(=O)NCC2(N3CCOCC3)CCCCC2)cc1 | / | / | / | . | / | /
Cc1c(C(=O)O)oc2ccc(S(=O)(=O)NCc3ccc(F)cc3)cc12 | . | . | . | . | / | /
Cc1noc(/C=C/N(C)C)c1S(=O)(=O)N1CCCC(C(=O)Nc2ccccc2F)C1 (configuration not stated) | . | . | . | . | / | /
Cc1nc(C)c(C(=O)O)c(-c2ccsc2)c1C(=O)O | 60.9 | . | . | . | . | .
COc1ccc(CNS(=O)(=O)c2ccc3oc(C(=O)O)c(C)c3c2)cc1 | 63.4 | . | . | . | . | .
CCN(CC)C(=O)C1CCN(Cc2ccc(OCc3ccccc3)c(OC)c2)CC1 | . | . | . | . | / | /
Cc1cc(NC(=O)c2ccc(C)c([N+](=O)[O-])c2)no1 | . | . | . | . | / | /
CCc1nnc(NC(=O)c2ccc(S(=O)(=O)N3CCCC(C)C3)cc2)o1 (configuration not stated) | 64.2 | . | . | . | . | .
COc1ccc(-n2c(C)cc(C(=O)CN3CCC(C)CC3)c2C)cc1 | 65.5 | . | . | . | . | .
CCC1Oc2ccccc2N(CC(=O)NCCCN2CCCCC2CC)C1=O (configuration not stated) | . | . | . | . | / | /
COc1cccc(N2CC(C(=O)Nc3nnc(SCCN4CCOCC4)s3)CC2=O)c1 (configuration not stated) | . | . | . | . | / | /
O=C1/C(=C/c2cccnc2)CCC/C1=C\c1cccnc1 | 64.6 | . | . | . | . | .
Cc1cccc(NC(=O)C2C3C=CC(O3)C2C(=O)O)c1 (configuration not stated) | . | . | . | / | / | /
Cc1cc(C(=O)COC(=O)c2nccnc2N)c(C)n1C | . | . | . | . | / | /
Cc1ccc(C(=O)Nc2cccc(NC(=O)c3ccc(C)c([N+](=O)[O-])c3)n2)cc1[N+](=O)[O-] | 61.2 | . | . | . | . | .
CC1C(=O)N(Cc2ccccc2F)c2ccccc2N1C(=O)c1c(F)cccc1F (configuration not stated) | 65.3 | . | . | . | . | .
CC1CCN(S(=O)(=O)c2ccc(C(=O)Nc3nnc(-c4ccccn4)o3)cc2)CC1 | . | . | . | . | . | .
CS(=O)(=O)Nc1cc2c3c(c1)CCC(=O)N3CCC2 | . | . | . | . | / | /
CCOC(=O)c1cc(C#N)c(SCC(=O)c2cc(C#N)c(SC)nc2C)nc1C | . | . | . | . | / | /
CCOC(=O)N1CCN(S(=O)(=O)c2ccc(C(=O)Nc3nnc(CC)o3)cc2)CC1 | . | . | . | . | / | /
SMILES | CR mimetic SO | GRK2 inh | Efflux pump inh | ATG4B inhibitor | CR mimetic CP | DHE counter
COCc1nnc(NC(=O)c2ccc(S(=O)(=O)N3CCCC3)cc2)o1 | . | . | . | . | . | .
Cc1nc2ccccn2c1C(=O)NNC(=O)Nc1cccc(C(F)(F)F)c1 | 64.1 | . | . | . | . | .
CSCCC(NC(=O)c1ccccc1Br)C(=O)NCc1ccc(F)cc1 (configuration not stated) | 23.1 | . | . | . | . | .
CC1(C)CC(=O)C=C(Nc2ccc(F)c(Cl)c2)C1 | 62.2 | . | . | . | . | .
CCOc1ccc(-n2c(SCC(=O)Nc3ccc(OC)cc3)nc3c(c2=O)SCC3)cc1 | . | . | . | . | / | /
CN(C)c1cc2c(cc1NS(=O)(=O)c1ccccc1)n(C)c(=O)n2C | . | . | . | . | / | /
O=C(Nc1ccc(O)c2c(=O)cc(-c3ccccc3Cl)oc12)c1ccc(Cl)c(Cl)c1 | . | . | . | . | / | /
O=C(O)C1CCCN1S(=O)(=O)c1ccc(F)cc1 (configuration not stated) | . | . | . | . | . | .

Compound activity deposited in PubChem by several laboratories.
